± gives the standard deviation of the averaged measurements. Of roughly 6,200 targets only a part is listed; those with the largest changes were picked by preference.

Compound in the assay: Nc1ncnc2c1ncn2[C@@H]1O[C@H](COP(=O)(O)OP(=O)(O)NP(=O)(O)O)[C@@H](O)[C@H]1O [adenylyl imidodiphosphate]
Kind of assay: NP40-soluble protein abundance relative to vehicle (solubility fold change) (ratio); higher = more soluble protein in presence of AMP-PNP. The gist of the method: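 Jurkat crude lysate (Dounce-homogenised) was treated with eight concentrations from 0.1 to 10 mM for 10 min at room temperature, then 3 min at 37 °C. It was solubilised with 0.8% NP40 and benzonase (60 min, 4 °C) and ultracentrifuged, and the supernatant was TMT-labelled for LC-MS/MS. Intensities were vsn-normalised, and the value is the fold change against the NP40-processed vehicle per replicate, from three independent experiments.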

Sequence of UniProt Q96ME7 (Q96ME7 whole entry, one chain of several): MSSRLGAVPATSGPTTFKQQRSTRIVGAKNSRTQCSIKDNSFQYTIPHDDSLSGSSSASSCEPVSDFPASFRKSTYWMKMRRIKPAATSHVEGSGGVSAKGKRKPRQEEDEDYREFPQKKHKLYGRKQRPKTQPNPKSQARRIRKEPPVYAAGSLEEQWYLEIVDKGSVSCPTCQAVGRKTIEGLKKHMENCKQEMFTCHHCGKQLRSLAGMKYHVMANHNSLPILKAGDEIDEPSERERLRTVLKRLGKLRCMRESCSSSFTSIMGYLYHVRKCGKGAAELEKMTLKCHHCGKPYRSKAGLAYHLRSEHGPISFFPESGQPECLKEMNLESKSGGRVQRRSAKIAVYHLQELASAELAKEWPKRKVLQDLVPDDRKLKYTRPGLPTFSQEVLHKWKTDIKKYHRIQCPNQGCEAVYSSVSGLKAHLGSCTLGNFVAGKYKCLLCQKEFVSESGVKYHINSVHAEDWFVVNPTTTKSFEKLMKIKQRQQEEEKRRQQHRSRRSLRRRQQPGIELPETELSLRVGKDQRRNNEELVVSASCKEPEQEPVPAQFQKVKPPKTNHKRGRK
Sequence of UniProt Q96S38 (Q96S38 whole entry, one chain of several): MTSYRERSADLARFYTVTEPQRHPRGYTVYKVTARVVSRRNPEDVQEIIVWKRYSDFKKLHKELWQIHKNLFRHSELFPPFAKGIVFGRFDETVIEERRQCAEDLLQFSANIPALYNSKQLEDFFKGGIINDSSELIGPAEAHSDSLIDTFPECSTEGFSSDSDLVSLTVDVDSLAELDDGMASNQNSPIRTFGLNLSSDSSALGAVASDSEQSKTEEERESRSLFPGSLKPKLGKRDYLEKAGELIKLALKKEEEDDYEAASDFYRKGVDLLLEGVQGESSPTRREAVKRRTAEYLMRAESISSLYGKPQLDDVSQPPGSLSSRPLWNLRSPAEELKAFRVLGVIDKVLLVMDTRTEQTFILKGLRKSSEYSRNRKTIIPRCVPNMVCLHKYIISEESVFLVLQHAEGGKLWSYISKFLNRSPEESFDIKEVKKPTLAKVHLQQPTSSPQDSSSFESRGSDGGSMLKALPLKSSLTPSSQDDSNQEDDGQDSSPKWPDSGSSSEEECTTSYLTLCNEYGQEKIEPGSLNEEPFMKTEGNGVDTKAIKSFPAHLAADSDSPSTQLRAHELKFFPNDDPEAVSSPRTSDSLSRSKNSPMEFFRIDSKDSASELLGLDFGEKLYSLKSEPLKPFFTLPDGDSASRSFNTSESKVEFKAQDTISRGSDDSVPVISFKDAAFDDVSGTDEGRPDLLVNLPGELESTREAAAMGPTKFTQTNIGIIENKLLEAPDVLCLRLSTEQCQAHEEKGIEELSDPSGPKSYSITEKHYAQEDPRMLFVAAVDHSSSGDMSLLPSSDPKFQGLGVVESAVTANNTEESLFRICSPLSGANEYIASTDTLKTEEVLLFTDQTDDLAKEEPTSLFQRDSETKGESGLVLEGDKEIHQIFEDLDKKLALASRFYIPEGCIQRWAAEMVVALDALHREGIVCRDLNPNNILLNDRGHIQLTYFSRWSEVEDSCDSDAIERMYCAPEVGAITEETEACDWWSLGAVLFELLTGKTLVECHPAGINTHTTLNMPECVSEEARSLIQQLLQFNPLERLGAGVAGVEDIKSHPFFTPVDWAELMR
Sequence of UniProt O75152 (O75152 whole entry): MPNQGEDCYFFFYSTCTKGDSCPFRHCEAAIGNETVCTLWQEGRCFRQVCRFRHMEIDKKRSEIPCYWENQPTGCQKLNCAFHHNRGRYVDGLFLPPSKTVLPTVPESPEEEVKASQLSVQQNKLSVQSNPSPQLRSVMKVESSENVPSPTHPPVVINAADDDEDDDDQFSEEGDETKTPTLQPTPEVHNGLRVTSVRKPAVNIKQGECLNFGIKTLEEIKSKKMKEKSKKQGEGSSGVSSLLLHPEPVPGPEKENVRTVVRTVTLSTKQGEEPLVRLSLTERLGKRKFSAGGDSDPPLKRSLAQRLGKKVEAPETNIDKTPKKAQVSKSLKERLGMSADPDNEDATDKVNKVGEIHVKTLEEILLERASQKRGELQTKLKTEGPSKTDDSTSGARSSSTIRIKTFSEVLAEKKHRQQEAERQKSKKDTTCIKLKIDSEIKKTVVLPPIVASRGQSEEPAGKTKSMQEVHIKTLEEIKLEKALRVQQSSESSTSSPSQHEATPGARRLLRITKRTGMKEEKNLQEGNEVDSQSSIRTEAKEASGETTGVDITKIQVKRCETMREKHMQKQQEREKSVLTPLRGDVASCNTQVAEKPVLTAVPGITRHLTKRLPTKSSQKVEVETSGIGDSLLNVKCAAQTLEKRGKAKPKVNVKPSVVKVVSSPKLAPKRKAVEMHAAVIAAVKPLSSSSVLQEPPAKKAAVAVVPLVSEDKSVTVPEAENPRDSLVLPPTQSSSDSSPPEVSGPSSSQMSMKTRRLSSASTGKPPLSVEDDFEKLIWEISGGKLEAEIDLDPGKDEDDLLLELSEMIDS
Sequence of UniProt Q9H6E5 (Q9H6E5 whole entry, one chain of several): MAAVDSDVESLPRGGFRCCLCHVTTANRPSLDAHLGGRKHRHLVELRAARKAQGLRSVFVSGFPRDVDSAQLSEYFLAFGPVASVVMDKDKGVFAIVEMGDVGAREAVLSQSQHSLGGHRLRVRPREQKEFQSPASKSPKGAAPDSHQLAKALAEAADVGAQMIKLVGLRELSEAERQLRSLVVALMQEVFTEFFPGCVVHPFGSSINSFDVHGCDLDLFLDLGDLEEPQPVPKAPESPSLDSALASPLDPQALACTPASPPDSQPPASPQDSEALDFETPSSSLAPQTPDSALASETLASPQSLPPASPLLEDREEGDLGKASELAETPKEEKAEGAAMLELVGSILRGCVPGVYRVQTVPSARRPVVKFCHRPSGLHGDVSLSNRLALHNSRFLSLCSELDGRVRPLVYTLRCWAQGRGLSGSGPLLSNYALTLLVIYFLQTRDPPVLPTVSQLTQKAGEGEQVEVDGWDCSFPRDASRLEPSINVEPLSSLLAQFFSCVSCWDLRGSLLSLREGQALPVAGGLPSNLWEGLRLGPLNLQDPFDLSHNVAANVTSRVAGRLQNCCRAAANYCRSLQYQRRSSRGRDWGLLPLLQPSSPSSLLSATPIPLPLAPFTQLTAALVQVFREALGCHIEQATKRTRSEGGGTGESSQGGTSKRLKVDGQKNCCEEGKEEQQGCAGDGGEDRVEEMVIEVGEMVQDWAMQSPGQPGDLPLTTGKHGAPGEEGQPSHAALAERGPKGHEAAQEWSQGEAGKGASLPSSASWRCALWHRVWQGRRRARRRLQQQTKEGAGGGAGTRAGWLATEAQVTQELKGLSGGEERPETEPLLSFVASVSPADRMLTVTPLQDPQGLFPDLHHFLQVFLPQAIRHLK
Sequence of UniProt O75879 (O75879 whole entry, one chain of several): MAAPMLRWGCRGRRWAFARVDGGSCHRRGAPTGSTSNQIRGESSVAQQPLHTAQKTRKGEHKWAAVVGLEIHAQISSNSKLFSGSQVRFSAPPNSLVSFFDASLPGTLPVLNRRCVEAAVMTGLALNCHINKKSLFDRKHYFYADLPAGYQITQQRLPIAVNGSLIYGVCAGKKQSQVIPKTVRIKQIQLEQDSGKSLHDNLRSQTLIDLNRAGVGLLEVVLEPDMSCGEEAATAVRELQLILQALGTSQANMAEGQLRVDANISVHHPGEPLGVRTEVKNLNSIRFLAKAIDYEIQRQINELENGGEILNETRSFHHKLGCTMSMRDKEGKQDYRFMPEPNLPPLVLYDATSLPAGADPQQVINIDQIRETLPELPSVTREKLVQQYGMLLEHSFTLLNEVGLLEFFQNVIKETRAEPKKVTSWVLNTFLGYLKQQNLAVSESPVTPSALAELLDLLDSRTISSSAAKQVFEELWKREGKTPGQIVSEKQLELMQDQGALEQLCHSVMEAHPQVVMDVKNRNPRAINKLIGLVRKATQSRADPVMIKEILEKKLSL
Sequence of UniProt O96015 (O96015 whole entry, one chain of several): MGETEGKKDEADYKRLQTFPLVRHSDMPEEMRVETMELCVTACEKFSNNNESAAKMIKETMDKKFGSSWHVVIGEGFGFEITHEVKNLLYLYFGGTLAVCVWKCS
Sequence of UniProt P24864 (P24864 whole entry, one chain of several): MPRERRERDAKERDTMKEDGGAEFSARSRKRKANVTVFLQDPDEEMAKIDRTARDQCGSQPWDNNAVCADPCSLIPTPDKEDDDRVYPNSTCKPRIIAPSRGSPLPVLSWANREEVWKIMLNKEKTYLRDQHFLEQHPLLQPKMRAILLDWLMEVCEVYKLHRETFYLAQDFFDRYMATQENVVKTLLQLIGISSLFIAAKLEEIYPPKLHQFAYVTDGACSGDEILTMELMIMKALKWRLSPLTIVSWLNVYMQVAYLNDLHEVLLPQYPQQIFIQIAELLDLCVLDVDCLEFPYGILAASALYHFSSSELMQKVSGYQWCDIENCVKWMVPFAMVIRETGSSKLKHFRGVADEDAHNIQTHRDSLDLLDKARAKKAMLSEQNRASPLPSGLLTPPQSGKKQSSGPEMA
Sequence of UniProt O00567 (O00567 whole entry): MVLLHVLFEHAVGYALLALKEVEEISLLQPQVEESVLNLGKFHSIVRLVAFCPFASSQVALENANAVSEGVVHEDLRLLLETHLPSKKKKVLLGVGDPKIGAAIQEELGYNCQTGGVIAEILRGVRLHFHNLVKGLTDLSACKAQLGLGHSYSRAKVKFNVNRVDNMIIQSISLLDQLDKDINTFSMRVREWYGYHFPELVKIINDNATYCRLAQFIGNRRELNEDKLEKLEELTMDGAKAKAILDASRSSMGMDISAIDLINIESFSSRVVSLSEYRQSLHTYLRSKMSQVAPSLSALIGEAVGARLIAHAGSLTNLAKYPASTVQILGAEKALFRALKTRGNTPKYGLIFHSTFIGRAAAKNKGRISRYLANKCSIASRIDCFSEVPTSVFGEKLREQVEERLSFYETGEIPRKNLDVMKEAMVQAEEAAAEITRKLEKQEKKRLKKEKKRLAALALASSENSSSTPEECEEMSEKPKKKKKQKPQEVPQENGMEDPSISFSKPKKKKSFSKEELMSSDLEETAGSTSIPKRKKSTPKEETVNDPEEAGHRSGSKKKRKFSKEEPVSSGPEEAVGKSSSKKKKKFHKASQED

For F5H0R1|Q9H6E5 (UniProt Q9H6E5), the NP40-soluble protein abundance runs as follows: (concentration: 1mM) 0.994 ± 0.023; (concentration: 2mM) 1.01 ± 0.039; (concentration: 4mM) 1.02 ± 0.016; (concentration: 6mM) 0.973 ± 0.032; (concentration: 8mM) 0.983 ± 0.024; (concentration: 10mM) 0.978 ± 0.025.
Turning to DKC1 (UniProt O60832), the NP40-soluble protein abundance is, setting by setting: (concentration: 1mM) 1.049 ± 0.0097; (concentration: 2mM) 1.1 ± 0.057; (concentration: 4mM) 1.13 ± 0.028; (concentration: 6mM) 1.21 ± 0.051; (concentration: 8mM) 1.29 ± 0.046; (concentration: 10mM) 1.36 ± 0.083.
Take J3KNV1|O60281 (UniProt O60281): the NP40-soluble protein abundance stood at 1.02 ± 0.034 (concentration: 1mM); 1.08 ± 0.024 (concentration: 2mM); 1.016 ± 0.0028 (concentration: 4mM); 0.966 ± 0.034 (concentration: 6mM); 0.968 ± 0.02 (concentration: 8mM); 0.985 ± 0.041 (concentration: 10mM).
As for HMGN4 (UniProt O00479), the NP40-soluble protein abundance worked out at 1.024 ± 0.01 (concentration: 1mM); 1.01 ± 0.047 (concentration: 2mM); 1.04 ± 0.056 (concentration: 4mM); 1.1 ± 0.07 (concentration: 6mM); 1.08 ± 0.075 (concentration: 8mM); 1.22 ± 0.076 (concentration: 10mM).
In the case of B5MCX3|Q15019|Q15019-2 (UniProt Q15019), the NP40-soluble protein abundance runs as follows: (concentration: 1mM) 1.027 ± 0.0023; (concentration: 2mM) 0.997 ± 0.032; (concentration: 4mM) 1.003 ± 0.0091; (concentration: 6mM) 0.984 ± 0.026; (concentration: 8mM) 0.98 ± 0.017; (concentration: 10mM) 0.952 ± 0.037.
Turning to B4DXZ6|P51114 (UniProt P51114), the NP40-soluble protein abundance (concentration: 1mM) stood at 1.12 ± 0.029; the NP40-soluble protein abundance (concentration: 2mM) is 1.17 ± 0.039; the NP40-soluble protein abundance (concentration: 4mM) is 1.3 ± 0.055; the NP40-soluble protein abundance (concentration: 6mM) was determined as 1.43 ± 0.15; the NP40-soluble protein abundance (concentration: 8mM) was 1.55 ± 0.2; the NP40-soluble protein abundance (concentration: 10mM) was 1.62 ± 0.2.
As for UniProt O00567, the NP40-soluble protein abundance runs as follows: (concentration: 1mM) 1.08 ± 0.026; (concentration: 2mM) 1.08 ± 0.024; (concentration: 4mM) 1.16 ± 0.026; (concentration: 6mM) 1.25 ± 0.056; (concentration: 8mM) 1.37 ± 0.087; (concentration: 10mM) 1.53 ± 0.12.
In the case of F6U236|Q9BY11 (UniProt Q9BY11), the NP40-soluble protein abundance runs as follows: (concentration: 1mM) 0.978 ± 0.036; (concentration: 2mM) 1.03 ± 0.057; (concentration: 4mM) 0.968 ± 0.018; (concentration: 6mM) 1 ± 0.063; (concentration: 8mM) 0.978 ± 0.069; (concentration: 10mM) 0.989 ± 0.054.
As to “A0A0C4DG78|M0R3C6|Q8TBC5|Q8TBC5-2|Q8TBC5-3|Q8TBC5-4 (UniProt Q8TBC5)”, the NP40-soluble protein abundance by setting is: (concentration: 1mM) 1 ± 0.012; (concentration: 2mM) 1.02 ± 0.03; (concentration: 4mM) 0.984 ± 0.028; (concentration: 6mM) 1.016 ± 0.003; (concentration: 8mM) 1.002 ± 0.0089; (concentration: 10mM) 1.02 ± 0.011.
Turning to “C9J2U0|I3L413|P24864|P24864-2|P24864-3 (UniProt P24864)”, the NP40-soluble protein abundance reads like this: (concentration: 1mM) 0.913 ± 0.0092; (concentration: 2mM) 0.822 ± 0.076; (concentration: 4mM) 0.935 ± 0.011; (concentration: 6mM) 0.936 ± 0.032; (concentration: 8mM) 0.9933 ± 0.0062; (concentration: 10mM) 0.953 ± 0.07.
ZC3H11A (UniProt O75152): the NP40-soluble protein abundance (concentration: 1mM) stood at 0.86 ± 0.11; the NP40-soluble protein abundance (concentration: 2mM) worked out at 0.883 ± 0.1; the NP40-soluble protein abundance (concentration: 4mM) was 0.853 ± 0.13; the NP40-soluble protein abundance (concentration: 6mM) was 0.936 ± 0.094; the NP40-soluble protein abundance (concentration: 8mM) turned out to be 0.933 ± 0.098; the NP40-soluble protein abundance (concentration: 10mM) turned out to be 1.03 ± 0.098.
Take “F5H7T0|F6RJM5|Q96S38|Q96S38-2 (UniProt Q96S38)”: the NP40-soluble protein abundance is, setting by setting: (concentration: 1mM) 0.999 ± 0.0077; (concentration: 2mM) 1.02 ± 0.028; (concentration: 4mM) 1.01 ± 0.034; (concentration: 6mM) 0.9695 ± 0.004; (concentration: 8mM) 0.991 ± 0.023; (concentration: 10mM) 0.965 ± 0.046.
In the case of D6REA0|O75879 (UniProt O75879), the NP40-soluble protein abundance (concentration: 1mM) came out at 0.962 ± 0.026; the NP40-soluble protein abundance (concentration: 2mM) is 0.9665 ± 0.0091; the NP40-soluble protein abundance (concentration: 4mM) came to 0.968 ± 0.036; the NP40-soluble protein abundance (concentration: 6mM) came out at 1.03 ± 0.028; the NP40-soluble protein abundance (concentration: 8mM) came to 0.986 ± 0.038; the NP40-soluble protein abundance (concentration: 10mM) was 1.003 ± 0.0032.
As to G3XAG1|Q96ME7|Q96ME7-3 (UniProt Q96ME7), the NP40-soluble protein abundance is, setting by setting: (concentration: 1mM) 1.04 ± 0.064; (concentration: 2mM) 1.03 ± 0.1; (concentration: 4mM) 1.17 ± 0.086; (concentration: 6mM) 1.39 ± 0.083; (concentration: 8mM) 1.52 ± 0.039; (concentration: 10mM) 1.64 ± 0.1.
For the target B0QXZ5|O96015 (UniProt O96015), the NP40-soluble protein abundance reads like this: (concentration: 1mM) 1 ± 0.02; (concentration: 2mM) 1.01 ± 0.047; (concentration: 4mM) 0.983 ± 0.018; (concentration: 6mM) 0.998 ± 0.021; (concentration: 8mM) 0.996 ± 0.019; (concentration: 10mM) 0.9826 ± 0.0082.

The record behind these values is the supplement of paper PMC6411743.
